Publication PMC5540273 (PLoS ONE, 2017)

Assays:
Settings in all cases: concentration: 1 μM, replicates: in singlicate; n = 1
JNK1 = test system: T1, JNK1
T1 construct: gene MAPK8

JNK2 = test system: T2, JNK2
T2 construct: gene MAPK9

JNK3 = test system: T3, JNK3
T3 construct: gene MAPK10

KIT-autoinhibited = test system: KIT-autoinhibited
KIT = test system: KIT
LATS1 = test system: LATS1
LATS2 = test system: LATS2
LCK = test system: LCK
LIMK1 = test system: LIMK1
LIMK2 = test system: LIMK2
LKB1 = test system: T4, LKB1
T4 construct: gene STK11

LOK = test system: T5, LOK
T5 construct: gene STK10

LRRK2 = test system: LRRK2
LTK = test system: LTK
LYN = test system: LYN
LZK = test system: T6, LZK
T6 construct: gene MAP3K13

MAK = test system: MAK
MAP3K15 = test system: MAP3K15
MAP3K1 = test system: MAP3K1
MAP3K2 = test system: MAP3K2
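Further: KINOMEscan kinase panel screen.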

SMILES	%Inh (JNK1) [%]	%Inh (JNK2) [%]	%Inh (JNK3) [%]	%Inh (KIT-autoinhibited) [%]	%Inh (KIT) [%]	%Inh (LATS1) [%]	%Inh (LATS2) [%]	%Inh (LCK) [%]	%Inh (LIMK1) [%]	%Inh (LIMK2) [%]	%Inh (LKB1) [%]	%Inh (LOK) [%]	%Inh (LRRK2) [%]	%Inh (LTK) [%]	%Inh (LYN) [%]	%Inh (LZK) [%]	%Inh (MAK) [%]	%Inh (MAP3K15) [%]	%Inh (MAP3K1) [%]	%Inh (MAP3K2) [%]
Cc1ccc(C)c(NC(=O)NCCNc2ccnc(Nc3ccc(F)cc3)n2)c1 [GSK1379878]	13	13	2	0	0	0	0	3	0	0	14	0	0	0	0	0	22	0	0	0
Cl.Cl.c1ccc(-c2cc3ccncc3cc2OC2CCNCC2)cc1 [GSK1122999]	14	15	0	0	18	33	50	38	18	34	3	0	0	24	38	0	28	0	19	13
Nc1n[nH]c2nnc(-c3ccccc3)cc12 [SB-517389]	27	5	0	0	1	0	0	0	19	3	0	0	0	0	69	0	0	0	9	5
CCCc1ccc(S(=O)(=O)NC2CCN(c3ccnc(Nc4ccc(OC)cc4)n3)C2)cc1 (stereo not drawn) [GSK1379737]	20	21	0	0	37	0	0	16	0	100	6	0	0	100	0	25	16	0	1	1
FC(F)(F)c1cc(Nc2nccc(-c3c(-c4ccc(Cl)cc4)nn4ncccc34)n2)ccc1Cl [GW829351]	8	58	65	1	38	0	0	0	0	0	0	6	0	0	0	0	0	0	0	0
CC(C)(C)OC(=O)NC1CCCN(c2cc(-c3ccc4c(N)n[nH]c4c3)nc(N)n2)C1 (stereo not drawn) [GSK2286096]	34	21	7	0	8	11	0	0	6	0	0	0	0	0	0	0	17	0	10	0
CN1c2ccc(-c3ccc(C(=O)NCCO)cc3)cc2-c2[nH]ncc2S1(=O)=O	14	1	0	17	17	0	11	28	17	7	21	31	73	9	22	0	0	11	9	36
CCc1nc(-c2cccc(C)c2)c(-c2ccnc(NC(=O)c3ccccc3)c2)s1	53	79	93.3	6	21	30	100	0	0	0	0	11	3	10	8	42	16	2	2	0
Cl.Fc1ccccc1COc1ccc(Nc2ncnc3ccc(-c4nnc(C(F)(F)F)o4)cc23)cc1Cl [GW424170]	0	4	0	0	13	0	0	12	0	16	12	0	0	0	0	0	10	0	0	0
COC(=O)c1c(-c2ccccc2)c2cc(Cl)ccc2c(=O)n1Cc1ccc(S(C)(=O)=O)cc1	98.8	99.5	99.4	0	56	30	19	13	1	0	0	4	2	0	20	0	5	20	0	0
Cc1ccc(NC(=O)c2cccc(C#N)c2)cc1-c1ccc(C(=O)Nc2ccncc2)cc1 [GSK1398463]	25	16	17	13	100	19	0	83	28	14	0	0	28	0	69	0	36	0	12	0
Cn1ccc2ncnc(Oc3ccc(NC(=O)Nc4cccnc4)c(Cl)c3)c21	0	0	0	0	98.7	23	0	0	0	0	11	35	0	6	5	0	0	0	0	0
O=C(c1ccc(-c2cc(-c3c[nH]nc3-c3ccccn3)ccn2)cc1)N1CCCC1 [GW792479]	27	0	0	0	11	0	0	3	0	0	0	0	10	0	0	0	0	0	0	0
CSc1ccc(NC2=C(c3ccccc3Cl)C(=O)NC2=O)cc1 [SB-342411]	1	1	0	0	25	5	23	18	0	7	12	2	0	7	0	0	0	0	14	0
O=C(NCCCN1CCCC1=O)c1cnc(NCc2cc(Cl)ccc2Cl)nc1NC1CCNCC1	0	0	0	0	0	0	29	15	0	0	0	4	0	0	1	0	84	0	0	79
COc1ccc(NC(=O)c2ccc(-c3cc(-c4nnc(C)o4)ccc3C)cc2)cc1 [GW595885]	20	17	12	0	64	0	0	18	3	0	0	0	42	0	32	12	47	0	2	1
CNc1nccc(-c2c(-c3ccc(F)cc3)ncn2C2CCN(C)CC2)n1 [SB-222903]	0	69	43	0	0	2	0	0	0	0	0	3	0	0	0	0	0	0	0	0
c1ccc(-c2ccc3c(-c4ccnc(Nc5ccc6c(c5)OCCO6)n4)cnn3n2)cc1 [GW818941]	28	4	8	0	10	11	0	22	27	0	0	17	29	0	0	0	100	11	1	0
COc1ccc(Nc2nccc(N3CCC(NC(=O)Nc4ccc5c(c4)OCO5)C3)n2)cc1 (stereo not drawn) [GSK1379745]	18	20	20	0	48	0	0	24	0	26	4	0	1	18	1	39	20	3	12	14
COc1cc2ncnc(Nc3ccc(OCc4ccccc4Br)c(Cl)c3)c2cc1OC.Cl [GI261590]	15	10	0	0	3	8	3	57	0	3	0	96.6	0	14	30	10	33	0	4	0
Oc1ccc2ncnc(Nc3ccc(OCc4ccccc4)cc3)c2c1 [GI262866]	0	0	0	0	48	0	0	2	0	4	0	0	48	82	0	0	13	20	5	0

SMILES	%Inh (JNK1) [%]	%Inh (JNK2) [%]	%Inh (JNK3) [%]	%Inh (KIT-autoinhibited) [%]	%Inh (KIT) [%]	%Inh (LATS1) [%]	%Inh (LATS2) [%]	%Inh (LCK) [%]	%Inh (LIMK1) [%]	%Inh (LIMK2) [%]	%Inh (LKB1) [%]	%Inh (LOK) [%]	%Inh (LRRK2) [%]	%Inh (LTK) [%]	%Inh (LYN) [%]	%Inh (LZK) [%]	%Inh (MAK) [%]	%Inh (MAP3K15) [%]	%Inh (MAP3K1) [%]	%Inh (MAP3K2) [%]
CC(C)(C)c1ccc(-n2cnc3c(N)ncnc32)cc1 [SKF-97263]	21	3	1	1	38	0	18	8	8	0	0	2	22	6	5	0	8	16	8	1
Cc1ccc(O)cc1Nc1cc(C(F)(F)F)nc2ccc(-c3ccncc3)cc12 [GW630823]	0	0	0	0	14	0	0	14	21	15	0	5	0	0	1	0	7	0	0	1
FC(F)(F)c1ccc(-c2cc(-c3c[nH]nc3-c3ccccn3)ccn2)cc1 [GW599550]	0	5	0	0	26	0	40	25	7	0	12	0	7	21	0	29	11	0	5	0
NC(=O)c1sc(-n2cnc3ccccc32)cc1OCc1ccccc1F [GSK1024306]	3	28	14	0	0	0	0	9	0	20	0	63	29	5	0	27	13	0	59	0
CNc1nccc(-c2c(-c3ccc(F)cc3)ncn2CCCN2CCOCC2)n1 [SB-222516]	12	0	0	4	2	0	0	1	11	95.2	0	0	0	0	0	0	0	0	21	5
CS(=O)(=O)CCNCc1ccc(-c2ccc3ncnc(Nc4ccc(OCc5ccccc5)c(Cl)c4)c3c2)o1.Cl [GW574783]	18	4	0	0	10	0	11	30	0	1	0	58	22	25	0	26	12	5	15	0
O=C(CCO)NCCn1ccc2ncnc(Nc3ccc(Oc4cccc(C(F)(F)F)c4)c(Cl)c3)c21	8	0	1	0	0	5	2	26	0	0	39	72	0	0	8	0	0	0	0	0
FC(F)(F)c1ccc(-c2nn3ncccc3c2-c2ccnc(Nc3cccc(C(F)(F)F)c3)n2)cc1 [GW828205]	0	0	0	2	43	0	0	25	0	0	0	16	17	0	0	0	22	0	0	0
Clc1cccc(-c2nc(Nc3ccncc3)c3ccccc3n2)c1 [GW873004]	0	0	0	1	10	14	0	31	54	12	28	59	0	6	0	0	0	0	0	0
OCCOCCn1ccc2ncnc(Nc3ccc(Oc4cccc(Cl)c4)c(Cl)c3)c21	0	0	0	0	0	0	0	41	0	0	24	74	0	0	19	0	0	0	0	0
Cn1cc(-c2ccc3c(c2)CCN3C(=O)Cc2cccc(C(F)(F)F)c2)c2c(N)ncnc21 [GSK2606414]	1	0	0	0	87	0	0	20	0	9	0	0	43	15	0	0	0	0	3	9
N#Cc1ccc(Oc2ccc(Nc3ncnc4cc[nH]c34)cc2Cl)cc1	58	9	20	3	31	22	23	0	13	0	29	18	0	6	0	0	13	43	0	9
Cn1ccc2ncnc(Nc3ccc(Oc4cccc(Cl)c4)c(Cl)c3)c21	8	0	0	0	24	44	0	0	0	6	0	55	5	11	4	0	26	11	29	17
C[C@@H]1CCN(C(=O)CO)C[C@@H]1N(C)c1ncnc2[nH]ccc12	19	0	0	0	12	0	16	20	0	8	0	5	0	27	8	10	0	0	0	0
COc1ccc(-c2oc3ncnc(N)c3c2-c2ccc(OC)cc2)cc1 [SB-589132]	30	10	0	29	49	100	0	54	24	8	28	0	33	0	4	51	11	0	10	0
COC(=O)c1cccc(NC(=O)NCCNc2ccnc(Nc3ccc(F)cc3)n2)c1 [GSK1379883]	18	25	7	0	23	0	0	5	0	19	16	0	0	0	0	1	26	0	0	0
Nc1nc(-c2ccc3c(N)n[nH]c3c2)cc(N2CCCCC2)n1 [GSK2228768]	5	11	0	0	5	0	0	3	0	0	0	0	0	0	0	0	17	0	0	0
CS(=O)(=O)CCNCc1nc(-c2ccc3ncnc(Nc4ccc(OCc5cccc(F)c5)c(Cl)c4)c3c2)cs1.Cl [GW583340]	0	0	0	0	7	0	9	5	0	3	17	20	0	0	0	0	23	0	0	0
COc1cc2c(Nc3cccc(NC(=O)c4ccccc4)c3)ncnc2cc1OCCCN1CCOCC1 [GSK223810]	34	58	31	0	93.4	0	0	84	13	7	0	10	0	0	90.3	0	0	0	0	6
Fc1ccc(Nc2nccc(-c3c(-c4ccc(Cl)cc4)nn4ncccc34)n2)cc1F [GW829058]	40	63	56	12	38	11	19	11	0	7	8	28	0	6	24	5	12	24	22	27
Fc1cccc(COc2ccc(Nc3ncnc4nn5ccccc5c34)cc2Cl)c1 [GW689066]	11	10	0	0	0	0	0	5	0	0	14	0	31	0	0	16	0	0	0	8
